36 compounds from PubChem BioAssay can be followed below.

Unmarked numbers belong to inactive results. Active and inactive are the calls of the source.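 The calls were made as follows: active = growth inhibition above 50% at the single 2 µM test dose, taken to imply half-maximal potency below 2 µM; inactive = the rest.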

A short description of the test: antimalarial activity against Dd2 strain (AID 2302).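 Also: 0% = DMSO untreated growth and 100% = chloroquine plus artemisinin killed control.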 The conditions noted are these: P. falciparum Dd2 in RBCs, LDH growth readout, 72 h; at 2 µM; active compounds read high.
Regarding `CC[C@@H]([C@@H](Cc1cc2ccccc2s1)C(=O)N[C@@H](CCCCNC(=O)OCc1ccccc1)C(=O)Nc1ccccn1)N(O)C=O`, the growth inhibition is 70% (active).
In the case of `CC(C)(C)c1ccc(C(=O)N2CCC3(CC2)C(=O)N(CC(=O)NCC2CCCO2)CN3c2ccccc2)cc1` (stereo unspecified) it was 100% (active).
`NC(=O)c1cccc(CNC(=O)NC[C@H]2CN(Cc3ccc(Cl)c(Cl)c3)CCO2)c1`: the growth inhibition is 65% (active).
In the case of `Cc1cc(Nc2cccc(Cl)c2)nc2ccc(NC(=O)c3ccc(=O)[nH]c3)cc12` it was 23%; in that of `COc1ccc(NC(=O)Nc2ccc(-c3cccc(-c4nc5c(C)cccc5[nH]4)c3)cc2)cc1`, 75% (active).
In the case of `CN(C)CCN(Cc1ccccc1-c1ccc(CNCCc2ccccc2)cc1)C(=O)NC1CCCCC1` it was 89% (active); in that of `CN1CCC(N(Cc2ccc(-c3ccc(C(F)(F)F)cc3)nc2)C(=O)Cn2c(CCc3cccc(F)c3F)cc(=O)c3ccccc32)CC1`, 85% (active); in that of `CC(c1cccc(S(=O)(=O)NCc2cccc(C(F)(F)F)c2)c1)N1CCC(N2CCCCC2)CC1` (stereo unspecified), 35%.
In the case of `CCCn1c(Sc2ccc(C#N)c([N+](=O)[O-])c2)nnc1-c1ccc(OC)cc1` it was 95% (active); in that of `CCOC(=O)C(C(C)=O)C(c1ccccc1)C(C(C)=O)C(=O)OCC` (stereo unspecified), 14%.
Regarding `FC(F)(F)c1ccc2nc(-c3cccc(-c4ccc(CNCCc5ccncc5)cc4)c3)[nH]c2c1`, the growth inhibition was 100% (active).
In the case of `CC(C)c1nc(N2CCN(C(=S)NCc3ccccc3)CC2)c(C#N)c2c1COC(C)(C)C2` it was 100% (active); in that of `O=C(NCCc1ccc(Cl)c(Cl)c1)[C@@H]1CCCN1C(=O)c1ccc(O)c(-c2ccc(Cl)c(Cl)c2)c1`, 99% (active); in that of `NCC1CCCN1Cc1cccc(-c2ccc(-c3nc4ccc(C(F)(F)F)cc4[nH]3)s2)c1` (stereo unspecified), 96% (active).
In the case of `CN(CCCNc1ccc(C(=O)Nc2ccc(C(F)(F)F)cc2)cc1[N+](=O)[O-])Cc1ccccc1` it was 48%; in that of `Cc1ccc(-c2cc(C(=O)Nc3ccc(S(=O)(=O)N4CCCCC4C)cc3)[nH]n2)c(O)c1` (stereo unspecified), 99% (active).
Next, `COc1ccccc1-c1cccc(Nc2c(Nc3ccc(Cl)cc3)c(=O)c2=O)c1`: 47%; `O=C(Nc1cccnc1)c1cc(-c2cc(Cl)ccc2O)n[nH]1`: 85% (active); `Cc1ccc(NC(=O)c2ccc(CN3CCCN(CC4CCCCC4)CC3)cc2)cc1C`: 32%.
For `Cc1cc(N2CCN(C(=O)OC(C)(C)C)CC2)ccc1N`, the growth inhibition was 38%.
Next, `O=C1CSc2ccc(CNC3CCN(CCc4c(F)cnc5ccc(F)cc45)CC3)nc2N1`: 16%; `CCN(CC)CCOc1c(Cl)cc(Cl)cc1CNCCCNc1cc(=O)c2ccccc2[nH]1`: 6%; `Cc1cc(NC(=O)NCCN2CCC(NS(=O)(=O)c3ccc(Br)cc3)C2)c2ccccc2n1` (stereo unspecified): 51% (active).
Next, `Cc1cc(N[C@@H](Cc2ccccc2)C(=O)Nc2ccccc2)nc(NCCc2cccnc2)n1`: 57% (active); `COc1ccc(C2CCN(CCCNC(=O)c3ccc(NC(=O)c4ccc(Cl)cc4)cc3)CC2)c(OC)c1`: 58% (active); `COc1ccccc1CCNc1nc(C)cc(N[C@@H](Cc2ccccc2)C(=O)NCCCOC(C)C)n1`: 32%.
In the case of `Cc1ccccc1C(O)CNc1ccnc(Nc2cccc(C#N)c2)n1` (stereo unspecified) it was 12%.
As for `COc1cc2nc(Nc3ccc(C)cc3)nc(Nc3ccc(C)cc3)c2cc1OC`, the growth inhibition is 100% (active).
Next, `CC(CCCCC(=O)Nc1ccc(CC(C)NCCc2cccc(Cl)c2)cc1)NCCc1cccc(Cl)c1` (stereo unspecified): -1%; `CCc1cn2c3c(cc(C(=O)N[C@@H](Cc4ccccc4)[C@H](O)CN[C@@H](C)CC)cc13)N(C)S(=O)(=O)CC2`: 98% (active).
`CCOc1ccc(NC(=O)c2ccc(CN3CCCN(Cc4cccc(O)c4)CC3)cc2)cc1`: the growth inhibition is 9%.
In the case of `Cc1cccc2[nH]c(-c3ccc(-c4ccc(CN5CCC(C(N)=O)CC5)cc4)s3)nc12` it was 51% (active); in that of `CN(Cc1cc(C(F)(F)F)cc(C(F)(F)F)c1)C(=O)C(Cc1ccc(F)cc1)C1CCCNC1` (stereo unspecified), 89% (active).
Take `Cc1cccc2[nH]c(-c3cccc(-c4cccc(NC(=O)c5ccncc5)c4)c3)nc12`: the growth inhibition was 78% (active).
In the case of `Oc1c(Cl)cc(-c2ccccc2)cc1CNC1CCCCC1` it was 95% (active); in that of `NC(N)=Nc1nc(-c2cccc(NC(=O)NCc3ccc(OC(F)(F)F)cc3)c2)cs1`, 26%.
